We go through 33 compounds from PubChem BioAssay (NCATS).

Records with an inconclusive call do not appear. Entries that show only a call come without a potency. The source made the active and inactive calls. The call rests on the fitted dose curve; in most records, active means well fitted inhibition curve with a large enough effect; inconclusive means small, poorly fitted or top-dose-only effect; inactive means no such curve, though single readings can be large or run the other way.
Potency means the concentration at half of the fitted maximal effect.

This test is described as follows: qHTS assay for measurement of the activity of small molecule inhibitors on Zika virus induced Caspase-3 activity in human iPSC derived neural progenitor cells (hNPCs) (AID 1224857). Further: nearly all actives have a fitted effect of over 65% in size. Particulars: hNPCs ZIKV-induced caspase-3/7, Caspase-Glo luminescence, 6 h; series mostly up to 45.7 µM. A digest of the protocol:
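Quantitative HTS format: human iPSC neural progenitors, 1 h compound pretreatment, ZIKV 2 FFU/cell for 6 h at 37 C. Percent inhibition derived from luminescent caspase-3/7 signal between uninfected and infected controls.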
Regarding `C#C[C@]1(O)CC[C@H]2[C@@H]3CCC4=CC(=O)CCC4=C3C=C[C@@]21CC`, the Potency result is “inactive”.
For `CN1C(=O)CN=C(c2ccccc2)c2cc([N+](=O)[O-])ccc21` the value was “inactive”; for `CC(C)C(Br)C(=O)NC(N)=O` (stereo not drawn), “inactive”.
For `CCCCCCCCC(=O)NCc1ccc(O)c(OC)c1` the value was “inactive”.
For `COP(=O)(OC)OC=C(Cl)Cl` the value was “inactive”; for `OC(O)C(Cl)(Cl)Cl`, “inactive”; for `CC(C)[N+](C)(CCC(C(N)=O)(c1ccccc1)c1ccccc1)C(C)C`, 31.6 µM (active).
Consider `CC1=C2[C@H]3OC(=O)[C@@H](C)[C@@H]3CC[C@@]2(C)C=CC1=O`, for which the Potency entry is “inactive”.
For `c1ccc2nc(N3CCNCC3)ccc2c1`, the Potency result was “inactive”.
For `CCN(Cc1ccc(Cl)nc1)/C(=C/[N+](=O)[O-])NC` the value was “inactive”.
Then `CN(C)C(=O)Oc1cc(OC(=O)N(C)C)cc(C(O)CNC(C)(C)C)c1` (stereo not drawn), with “inactive”; and `Cc1ccc(N=CN(C)C=Nc2ccc(C)cc2C)c(C)c1`, with “inactive”; and `C=CCN1CC[C@]23CCCC[C@H]2[C@H]1Cc1ccc(O)cc13`, with “inactive”.
For `COc1cc(N)c(Cl)cc1C(=O)NC1CN2CCC1CC2` (stereo not drawn) the value was “inactive”.
Consider `O=C1NCN(c2ccccc2)C12CCN(CCCOc1ccc(F)cc1)CC2`, for which the Potency result was “inactive”.
Turning to `C[C@]12Cc3nonc3C[C@@H]1CC[C@@H]1[C@@H]2CC[C@@]2(C)[C@H]1CC[C@]2(C)O`, the Potency entry is “inactive”.
Then `CN1C[C@@H](NS(=O)(=O)N(C)C)C[C@@H]2c3cccc4c3c(cn4C)C[C@H]21`, with “inactive”.
Then `CCC1(c2cccc(O)c2)CCCCN(C)C1` (stereo not drawn), with “inactive”; and `CCN(CC)C(C)C(=O)c1ccccc1` (stereo not drawn), with “inactive”; and `C[C@]12C=CC(=O)C=C1CC[C@@H]1[C@@H]2CC[C@@]2(C)[C@H]1CC[C@]2(C)O`, with “inactive”.
Take `CCCC(C)C1(CC)C(=O)N=C(S)NC1=O` (stereo not drawn): the Potency result was “inactive”.
Then `COP(=O)(OC)C(O)C(Cl)(Cl)Cl` (stereo not drawn), with “inactive”; and `Oc1c(Br)cc(Br)cc1Br`, with “inactive”.
For `Clc1ccc(CO/N=C(\Cn2ccnc2)c2ccc(Cl)cc2Cl)c(Cl)c1` the value was “inactive”.
Then `CC[C@]1(O)CC[C@H]2[C@@H]3CCC4=CCCC[C@@H]4[C@H]3CC[C@@]21C`, with “inactive”; and `CCCCCCCCCCCC[N+](C)(C)CCOc1ccccc1`, with “inactive”; and `C[N+]1(C)[C@@H]2CC[C@H]1CC(OC(=O)C(CO)c1ccccc1)C2` (stereo partly drawn), with “inactive”.
Take `CCC1(c2ccccc2)CCC(=O)NC1=O` (stereo not drawn): the Potency result is “inactive”.
For `C[C@@H]1CN(C2CCC(C#N)(c3ccc(F)cc3)CC2)CC[C@]1(C(=O)O)c1ccccc1` (stereo partly drawn) the value was “inactive”; for `Clc1ccc(C(OCCN2CCCCC2)c2ccccc2)cc1` (stereo not drawn), “inactive”.
For `CN1[C@@H]2CC[C@H]1CC(OC(=O)c1cc(Cl)cc(Cl)c1)C2` (stereo partly drawn) the value was “inactive”; for `NC(=O)CN1CCCC1=O`, “inactive”.
Then `C[C@]12CC[C@H](O)CC1=CC[C@@H]1[C@@H]2CC[C@]2(C)C(=O)CC[C@@H]12`, with “inactive”.
